Data from PubChem BioAssay (Tox21).
Inconclusive results are not listed. Entries that show only a call come without a potency. Some compounds were tested as several samples or in several runs, with calls that do not always agree. Activity calls are given as the source filed them. Unless noted, calls come from the whole dose curve.

Experiments:
[1] = Nuclear factor erythroid 2-related factor 2/antioxidant responsive element (Nrf2/ARE) small molecule agonists: qHTS cell viability counter screen in human keratinocytes (AID 1919968; active = well fitted curve in the direction sought with a large enough effect in the repeat runs; an effect the other way counts as inactive or inconclusive; note: nearly all actives have a fitted effect of over 55% in size; note: potency is the fitted concentration of half-maximal effect)
Procedure, shortened: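 CellTiter-Fluor fluorescence, read 1 h after reagent, gave viability in the same wells as the ARE-luciferase assay. KeratinoSens cells (1,500/well) had 23 h compound exposure at 37 C/5% CO2 following 5 h plating.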

[2] = Nuclear factor erythroid 2-related factor 2/antioxidant responsive element (Nrf2/ARE) small molecule agonists: luciferase reporter gene qHTS assay in human keratinocytes (AID 1919969); note: nearly all actives have a fitted effect of over 35% in size
[3] = target: Gonadotropin-releasing hormone receptor (Homo sapiens) (UniProt P30968); experiment: Human gonadotropin-releasing hormone receptor (GnRHR) small molecule agonists, calcium flux assay in GnRHR-HEK293 cells (AID 1920063); note: nearly all actives have a fitted effect of over 35% in size
Procedure, shortened: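 Agonist mode: compounds at 15 concentrations, in triplicate, went onto calcium dye-loaded GnRHR-HEK293 cells. Intracellular calcium was then followed as 480/540 nm fluorescence at 1 s intervals over 3 min.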

[4] = target: KiSS-1 receptor (Homo sapiens) (UniProt Q969F8); experiment: Human kisspeptin (KISS1R) small molecule agonists, calcium flux assay in KISS1R-HEK293 cells (AID 1920064; active = well fitted curve in the direction sought with a large enough effect in the repeat runs; an effect the other way counts as inactive or inconclusive)
Procedure, shortened: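 Agonist mode: intracellular calcium rise tracked at 1 s intervals over 3 min (480/540 nm) immediately after compound addition to dye-loaded KISS1R-HEK293 stable cells. Each compound tested at 15 concentrations in triplicate.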

[5] = G protein-coupled receptor (GPCR) small molecule agonists, calcium flux assay: HEK293 wild type cell line counter screen (AID 1920065)
Procedure, shortened: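 Calcium flux counter screen: compound added in agonist mode at 15 concentrations in triplicate to dye-loaded parental HEK293 cells. Fluorescence (480/540) read kinetically for 3 min; ATP served as positive control.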

[6] = p53 small molecule agonists, cell-based qHTS assay with human liver microsomes (AID 1963577);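 note: p53 response element beta-lactamase reporter cells with liver microsomes plus NADPH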
Procedure, shortened: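 With metabolic activation: human liver microsomes (0.5 mg/mL final) plus NADPH (0.5 mg/mL final) added alongside compounds to p53RE-bla cells; 16 h 37 C exposure; beta-lactamase read by LiveBLAzer fluorescence.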

[7] = p53 small molecule agonists, cell-based qHTS assay with rat liver microsomes (AID 1963578)
Procedure, shortened: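 Metabolic activation by rat liver microsomes and NADPH, each 0.5 mg/mL final, added right after compounds to p53RE-bla reporter cells (4,000/well, plated 5 h earlier). 16 h at 37 C, then LiveBLAzer substrate for 2 h at room temperature in the dark; fluorescence read-out.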

[8] = p53 small molecule agonists, cell-based qHTS assay with human liver microsomes: qHTS cell viability counter screen (AID 1963579); note: nearly all actives have a fitted effect of over 45% in size
Procedure, shortened: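 Metabolic activation used human liver microsomes and NADPH, both 0.5 mg/mL final, over 16 hours at 37 C on p53RE-bla cells (4,000/well). Cytotoxicity measured by CellTiter-Glo luminescence, 30 min at room temperature.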

[9] = p53 small molecule agonists, cell-based qHTS assay with rat liver microsomes: qHTS cell viability counter screen (AID 1963580); note: nearly all actives have a fitted effect of over 45% in size
Procedure, shortened: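 Cytotoxicity counter screen: intracellular ATP read by CellTiter-Glo luminescence in the p53 reporter wells. HCT-116 p53RE-bla cells were treated for 16 h at 37 C alongside rat liver microsomes and NADPH, each 0.5 mg/mL final.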

[10] = target: 5-hydroxytryptamine receptor 2A (Homo sapiens) (UniProt P28223); experiment: 5-hydroxytryptamine receptor 2A (HTR2A) small molecule antagonists, cell-based qHTS assay (AID 1963586); note: nearly all actives have a fitted effect of over 45% in size
Procedure, shortened: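 CHO cells stably expressing human HTR2A were plated for 18 h at 37 C, then loaded with calcium dye for 1 h. Compounds were preincubated 5 min at room temperature before DOI (4 nM solution) was added. Kinetic fluorescence was read for 3 min.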

[11] = target: 5-hydroxytryptamine receptor 2A (Homo sapiens) (UniProt P28223); experiment: 5-hydroxytryptamine receptor 2A (HTR2A) small molecule agonists, cell-based qHTS assay (AID 1963587); note: nearly all actives have a fitted effect of over 30% in size
Procedure, shortened: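 Kinetic calcium-flux fluorescence (2 min, 1 sec intervals) after compound addition in agonist mode. HTR2A-CHO cells were cultured 18 h, then dye-loaded 1 h at 37 C.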

[12] = target: Muscarinic acetylcholine receptor M1 (Homo sapiens) (UniProt P11229); experiment: Cholinergic receptor muscarinic 1 (CHRM1) small molecule antagonists, cell-based qHTS assay (AID 1963588); note: nearly all actives have a fitted effect of over 40% in size; note: potency is the fitted concentration of half-maximal effect
Procedure, shortened: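 Compounds were tested at 15 concentrations in three independent runs. Dye-loaded CHRM1-CHO cells were exposed 5 min at room temperature before stimulation by acetylcholine added at 50nM. Intracellular calcium was read kinetically on FDSS for 3 min.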

[13] = target: Muscarinic acetylcholine receptor M1 (Homo sapiens) (UniProt P11229); experiment: Cholinergic receptor muscarinic 1 (CHRM1) small molecule agonists, cell-based qHTS assay (AID 1963589); note: nearly all actives have a fitted effect of over 35% in size
Procedure, shortened: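 Agonist-mode calcium-flux screen: compounds at 15 concentrations, three independent runs, were pin-transferred onto dye-loaded human CHRM1-CHO cells. Fluorescence was then recorded kinetically every second over minutes.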

[14] = cAMP Responsive Elements (CRE) small molecule agonists, cell-based qHTS assay (AID 1963590)
Procedure, shortened: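 Agonist mode: compound added to CRE-bla HEK 293T cells (2,000/well, 18 h after plating) for 3 h at 37 C/5% CO2. Reporter activity detected via FRET beta-lactamase substrate, 2 h room-temperature loading.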

[15] = target: Beta-2 adrenergic receptor (Homo sapiens) (UniProt P07550); experiment: Adrenergic beta2 receptor (ADRB2) small molecule antagonists, cell-based qHTS assay (AID 1963592); note: nearly all actives have a fitted effect of over 50% in size; note: potency is the fitted concentration of half-maximal effect
Procedure, shortened: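 Assay format: CHO-ADRB2 cells, 18-20hr seeding at 37C/5% CO2, then compound plus 1nM isoproterenol agonist mix for 0.5hr RT. Homogeneous time-resolved fluorescence cAMP detection after 1hr, expressed as 665/615 nm ratio.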

[16] = target: Beta-2 adrenergic receptor (Homo sapiens) (UniProt P07550); experiment: Adrenergic beta2 receptor (ADRB2) small molecule agonists, cell-based qHTS assay (AID 1963593);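 note: CHO cells stably overexpressing human ADRB2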
Procedure, shortened: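 CHO cells stably over-expressing ADRB2 were plated overnight at 37C, then dosed with compounds plus a stimulation mix containing 100uM IBMX and 25uM Ro-20-1724 for 0.5hr at room temperature. cAMP was measured by HTRF competition, 1hr.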

[17] = target: D(2) dopamine receptor (Homo sapiens) (UniProt P14416); experiment: Dopamine D2 receptor (DRD2) small molecule antagonists, cell-based qHTS assay (AID 1963595; active = well fitted inhibition curve with a large enough effect in the signal ratio in the repeat runs, with a control signal flat; the % refers to the signal ratio; note: potency is the fitted concentration of half-maximal effect)
Procedure, shortened: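 Antagonism was scored as restored cAMP in HEK293-DRD2 cells. These cells were stimulated with 200 nM NKH477 and 12 nM quinpirole for 30 min at room temperature, in the presence of 0.1 mM Ro20-1724.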

[18] = p53 small molecule agonists, cell-based qHTS assay (AID 1963582; active = well fitted activation curve with a large enough effect in the signal ratio in the repeat runs, not every such curve was filed as active; the % refers to the signal ratio)
Procedure, shortened: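 Read-out is beta-lactamase FRET fluorescence after 2 h at room temperature with LiveBLAzer B/G substrate. p53 response element-bla cells were treated 16 h at 37 C with compounds in DMSO, added 5 h after seeding.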

[19] = cAMP Responsive Elements (CRE) small molecule antagonists, cell-based qHTS assay (AID 1963591; active = well fitted inhibition curve with a large enough effect in the signal ratio in the repeat runs, not every such curve was filed as active; the % refers to the signal ratio)
Procedure, shortened: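 Antagonist mode: compounds are added alongside the adenylyl cyclase activator NKH477 (0.25 uM final) to CRE-bla HEK293T cells for 3 h. LiveBLAzer FRET substrate, 2 h at room temperature, reports bla expression.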

[20] = target: D(2) dopamine receptor (Homo sapiens) (UniProt P14416); experiment: Dopamine D2 receptor (DRD2) small molecule agonists, cell-based qHTS assay (AID 1963594); note: nearly all actives have a fitted effect of over 35% in size
Procedure, shortened: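 cAMP accumulation in DRD2-HEK293 cells measured by HTRF after 1 h detection; compounds added 10 min before NKH477 (200nM […]) forskolin-analogue stimulation, 30 min at room temperature, with Ro20-1724 present at 0.1 mM final.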

Chain of Gonadotropin-releasing hormone receptor (Homo sapiens) (P30968 whole entry, looked up): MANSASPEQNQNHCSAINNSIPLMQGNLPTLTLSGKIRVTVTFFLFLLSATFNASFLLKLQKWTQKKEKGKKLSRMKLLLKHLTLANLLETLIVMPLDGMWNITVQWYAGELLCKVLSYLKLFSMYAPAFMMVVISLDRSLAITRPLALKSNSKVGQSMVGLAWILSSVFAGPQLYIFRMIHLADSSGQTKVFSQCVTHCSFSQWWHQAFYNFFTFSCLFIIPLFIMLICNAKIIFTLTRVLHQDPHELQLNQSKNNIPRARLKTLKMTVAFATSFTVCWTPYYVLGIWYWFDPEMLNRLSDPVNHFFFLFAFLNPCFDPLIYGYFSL
Chain of Muscarinic acetylcholine receptor M1 (Homo sapiens) (P11229 whole entry, looked up): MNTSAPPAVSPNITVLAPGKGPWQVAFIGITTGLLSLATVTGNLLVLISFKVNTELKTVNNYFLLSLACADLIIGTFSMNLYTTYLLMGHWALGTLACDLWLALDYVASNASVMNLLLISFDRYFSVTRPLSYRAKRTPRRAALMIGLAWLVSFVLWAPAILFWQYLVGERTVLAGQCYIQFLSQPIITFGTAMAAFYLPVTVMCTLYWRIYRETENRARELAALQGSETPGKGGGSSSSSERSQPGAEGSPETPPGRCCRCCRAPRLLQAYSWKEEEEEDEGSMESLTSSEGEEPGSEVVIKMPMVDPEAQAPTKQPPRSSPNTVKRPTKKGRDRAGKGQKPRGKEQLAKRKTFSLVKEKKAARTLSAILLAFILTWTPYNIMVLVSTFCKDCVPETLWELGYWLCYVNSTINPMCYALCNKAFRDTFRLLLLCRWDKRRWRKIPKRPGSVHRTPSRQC
Chain of D(2) dopamine receptor (Homo sapiens) (P14416 whole entry, looked up): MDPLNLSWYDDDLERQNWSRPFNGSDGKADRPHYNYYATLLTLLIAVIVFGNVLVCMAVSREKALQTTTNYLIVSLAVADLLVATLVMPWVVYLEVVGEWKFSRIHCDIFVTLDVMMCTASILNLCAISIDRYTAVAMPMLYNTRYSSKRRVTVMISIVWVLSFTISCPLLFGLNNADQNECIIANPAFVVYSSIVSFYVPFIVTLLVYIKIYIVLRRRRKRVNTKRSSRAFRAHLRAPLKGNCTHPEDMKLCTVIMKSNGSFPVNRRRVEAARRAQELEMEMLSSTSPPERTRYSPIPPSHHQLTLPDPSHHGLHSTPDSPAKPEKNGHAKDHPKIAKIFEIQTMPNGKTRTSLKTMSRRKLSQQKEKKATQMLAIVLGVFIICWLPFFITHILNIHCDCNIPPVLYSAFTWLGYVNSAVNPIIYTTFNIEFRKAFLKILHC
Chain of 5-hydroxytryptamine receptor 2A (Homo sapiens) (P28223 whole entry, looked up): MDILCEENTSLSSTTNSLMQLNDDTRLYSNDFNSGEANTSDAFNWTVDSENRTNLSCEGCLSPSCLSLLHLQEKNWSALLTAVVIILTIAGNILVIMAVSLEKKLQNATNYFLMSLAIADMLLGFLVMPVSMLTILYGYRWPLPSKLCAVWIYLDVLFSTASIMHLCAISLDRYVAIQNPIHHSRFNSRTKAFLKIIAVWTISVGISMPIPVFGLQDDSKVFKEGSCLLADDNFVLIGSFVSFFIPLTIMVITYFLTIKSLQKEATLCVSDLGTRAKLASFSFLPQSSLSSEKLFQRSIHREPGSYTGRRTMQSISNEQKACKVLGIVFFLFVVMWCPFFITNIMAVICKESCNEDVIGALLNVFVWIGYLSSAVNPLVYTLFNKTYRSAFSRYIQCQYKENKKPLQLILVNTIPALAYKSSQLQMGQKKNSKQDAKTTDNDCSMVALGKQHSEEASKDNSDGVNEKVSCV
Chain of Beta-2 adrenergic receptor (Homo sapiens) (P07550 whole entry, looked up): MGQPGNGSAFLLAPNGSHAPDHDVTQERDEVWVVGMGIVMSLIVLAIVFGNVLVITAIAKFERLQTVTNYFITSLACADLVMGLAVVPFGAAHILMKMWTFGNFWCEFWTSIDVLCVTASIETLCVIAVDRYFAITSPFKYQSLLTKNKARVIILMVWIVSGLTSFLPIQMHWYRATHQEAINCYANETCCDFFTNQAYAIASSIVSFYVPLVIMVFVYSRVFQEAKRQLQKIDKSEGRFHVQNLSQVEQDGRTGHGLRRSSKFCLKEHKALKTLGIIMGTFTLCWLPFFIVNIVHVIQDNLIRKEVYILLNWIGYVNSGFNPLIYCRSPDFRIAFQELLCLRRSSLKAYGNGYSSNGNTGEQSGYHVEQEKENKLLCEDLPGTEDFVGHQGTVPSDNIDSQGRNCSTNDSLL
Chain of KiSS-1 receptor (Homo sapiens) (Q969F8 whole entry, looked up): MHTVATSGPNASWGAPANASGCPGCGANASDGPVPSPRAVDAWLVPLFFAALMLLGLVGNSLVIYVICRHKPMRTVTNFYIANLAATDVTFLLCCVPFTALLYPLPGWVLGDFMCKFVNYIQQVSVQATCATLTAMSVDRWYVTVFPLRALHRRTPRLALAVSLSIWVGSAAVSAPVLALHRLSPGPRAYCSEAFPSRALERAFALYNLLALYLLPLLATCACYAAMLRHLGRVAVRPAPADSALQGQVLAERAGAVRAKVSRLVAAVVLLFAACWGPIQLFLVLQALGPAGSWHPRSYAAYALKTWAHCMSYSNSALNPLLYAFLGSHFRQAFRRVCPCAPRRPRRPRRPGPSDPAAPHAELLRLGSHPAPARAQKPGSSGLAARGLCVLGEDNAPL

Compound	Potency [1]	Potency [2]	Potency [3]	Potency [4]	Potency [5]	Potency [6]	Potency [7]	Potency [8]	Potency [9]	Potency [10]	Potency [11]	Potency [12]	Potency [13]	Potency [14]	Potency [15]	Potency [16]	Potency [17]	Potency [18]	Potency [19]	Potency [20]
CC[C@]12CCCN3CCc4c(n(c5ccccc45)[C@@](O)(C(=O)OC)C1)[C@@H]32	inactive	inactive	inactive	inactive	inactive	inactive	inactive	inactive	inactive	inactive	inactive	inactive	inactive	inactive	inactive	inactive	inactive			
C[C@@H]1CCC[C@H](C)N1	inactive	inactive	inactive	inactive	inactive	inactive	inactive	inactive		inactive	inactive	inactive	inactive	inactive	inactive		inactive	inactive	inactive	inactive
Cc1ccc(C(=O)C(=O)O)cc1C	inactive	inactive	inactive	inactive	inactive	inactive	inactive	inactive	inactive		inactive	inactive	inactive	inactive	inactive	inactive	inactive	inactive		inactive
CN(C)CCC=C1c2ccccc2CCc2ccccc21	inactive	inactive	inactive	inactive	inactive	inactive	inactive	inactive	inactive					inactive	24.3 µM (active)		27.3 µM (active)		inactive	inactive
Oc1ccccc1O	inactive	inactive	inactive	inactive	inactive	inactive	inactive	inactive	inactive					inactive	inactive		inactive			inactive
CNC1(C)C2CCC(C2)C1(C)C (configuration not stated)	inactive	inactive	inactive	inactive	inactive	inactive	inactive	inactive		inactive	inactive	inactive	inactive	inactive	inactive	inactive	inactive	inactive	inactive	inactive
Cc1ncc(CSSCc2cnc(C)c(O)c2CO)c(CO)c1O	inactive	inactive	inactive	inactive	inactive	inactive	inactive	inactive		inactive	inactive	inactive	inactive	inactive	inactive	inactive	inactive	inactive	inactive	inactive
CC(=O)Nc1ncc([N+](=O)[O-])s1	inactive	inactive	inactive	inactive	inactive	inactive	inactive	inactive		inactive	inactive	inactive	inactive	inactive	inactive	inactive	inactive	inactive	inactive	inactive
C=C(C)C(=O)OC(C)C	inactive	inactive	inactive	inactive	inactive	inactive	inactive	inactive		inactive	inactive	inactive	inactive	inactive	inactive	inactive	inactive	inactive	inactive	inactive
Clc1ccc2c(Cl)ccnc2c1	inactive	inactive	inactive	inactive	inactive	inactive	inactive	inactive	inactive	inactive	inactive	inactive		inactive	inactive	inactive	inactive		inactive	inactive
O=C(CCNNC(=O)c1ccncc1)NCc1ccccc1	inactive	inactive	inactive	inactive	inactive	inactive	inactive	inactive		inactive	inactive	inactive	inactive	inactive	inactive			inactive	inactive	inactive
CC(=C(CCOC(=O)C(C)C)SSC(CCOC(=O)C(C)C)=C(C)N(C=O)Cc1cnc(C)nc1N)N(C=O)Cc1cnc(C)nc1N	inactive	inactive	inactive	inactive	inactive	inactive	inactive	inactive		inactive	inactive	inactive	inactive	inactive	inactive			inactive	inactive	inactive
CC(C)CC(O)CC(C)C	inactive	inactive	inactive	inactive	inactive	inactive	inactive	inactive	inactive	inactive	inactive	inactive	inactive	inactive	inactive	inactive	inactive		inactive	inactive
CCO[Si](CCCN=C=O)(OCC)OCC	inactive	inactive	inactive	inactive	inactive	inactive	inactive	inactive		inactive	inactive	inactive	inactive	inactive	inactive		inactive	inactive	inactive	inactive
OCC#CCO	inactive	inactive	inactive	inactive	inactive	inactive	inactive	inactive		inactive	inactive	17 µM (active) and inactive	inactive	inactive	inactive	inactive	inactive	inactive	inactive	inactive
Clc1ccccc1C(c1ccccc1)(c1ccccc1)n1ccnc1	30.6 µM (active)	inactive	inactive	inactive	inactive	inactive	inactive	inactive	inactive						inactive	inactive	61.1 µM (active)	inactive		
